PHOSPHO1 inh: inhibitors of human PHOSPHO1 phosphatase; inhibition, % at 13.3 µM; actives 1.1% (n = 290,000); recombinant PHOSPHO1, absorbance phosphatase assay; Q8TCT1; in the data active means inhibition above about 60%
Target sequence (Q8TCT1 whole entry, looked up): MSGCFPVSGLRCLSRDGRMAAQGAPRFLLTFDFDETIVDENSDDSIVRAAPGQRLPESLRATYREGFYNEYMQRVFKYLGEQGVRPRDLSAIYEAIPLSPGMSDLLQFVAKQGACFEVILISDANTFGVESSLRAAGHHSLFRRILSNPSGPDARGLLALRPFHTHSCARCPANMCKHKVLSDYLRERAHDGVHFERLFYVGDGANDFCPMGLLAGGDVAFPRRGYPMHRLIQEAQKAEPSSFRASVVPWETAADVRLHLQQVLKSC
TPT1 inhibitor: C. albicans TPT1 enzyme inhibition. recombinant caTPT1, FP RNA substrate dephosphorylation. inhibition, % at 5 µM. actives 0.81% (n = 300,000). AID 1962;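 active means inhibition above the mean of all tested compounds plus 3 SD, set per screening campaign, cut at about 24% in these data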;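 further: plate controls were DMSO alone for no effect and ferristatin control at 100 nM for full effect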
Rpn11 block: Rpn11 (human) deubiquitinase inhibition | O00487 | human 26S proteasome, Ub4-pepOG fluorescence polarization; 20S core pre-blocked with epoxomicin | inhibition, % at 20 µM | actives 0.59% (n = 360,000);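 active means inhibition at 20 µM, scaled to each plate's controls, above about 33%, limit read from the data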
Target sequence (O00487 whole entry, looked up): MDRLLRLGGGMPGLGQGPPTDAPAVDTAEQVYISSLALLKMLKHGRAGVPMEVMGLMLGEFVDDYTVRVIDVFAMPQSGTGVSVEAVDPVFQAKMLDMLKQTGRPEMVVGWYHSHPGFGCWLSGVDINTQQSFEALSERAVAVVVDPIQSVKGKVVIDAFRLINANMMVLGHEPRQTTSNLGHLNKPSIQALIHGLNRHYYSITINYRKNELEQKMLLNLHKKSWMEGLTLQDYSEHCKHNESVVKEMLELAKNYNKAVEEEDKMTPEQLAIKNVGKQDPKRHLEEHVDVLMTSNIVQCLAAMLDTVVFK
CendR NRP1 mod: modulators of CendR peptide binding to human neuropilin-1 | actives 0.85% (n = 360,000) | O14786 | FAM-RPARPAR peptide binding to NRP-1, fluorescence polarization | AID 602438 | inhibition, % at 25 µM;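 active means inhibition or corrected inhibition above about 18%, plus a signal ratio from 0.5 to 1.5, limit read from the data, passing the limit was not always enough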
HNF4A DNA FP: change in binding of human HNF4 alpha to DNA. P41235. HNF4a-FITC DNA binding, fluorescence polarization, 1 h. activity change, % at 10 µM. actives 0.3% (n = 360,000); in the data active means activity change above about 30%, passing the limit was not always enough
CTSL1 counter: counter-screen for PFM18AAP inhibitors: inhibitors of F. hepatica cathepsin L1 | actives 0.49% (n = 300,000) | AID 1906 | recombinant F. hepatica cathepsin L1, Z-Leu-Arg-MCA fluorescence | inhibition, % at 5.96 µM;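 active means inhibition above the mean of all tested compounds plus 3 SD, set per screening campaign, cut at about 17% in these data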;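 further: 0% = plate median of test compound wells and 100% = 1 µM Z-Phe-Ala-diazomethylketone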
Rpn11 inh conf: confirmation of human proteasome Rpn11 inhibitors; inhibition, % at 20 µM; shares compounds with Rpn11 block; AID 602318; purified human 26S proteasome, Ub4-pepOG fluorescence polarization; proteasome pretreated with epoxomicin; actives 29% (n = 1,900)
MMP-2 counter: MMP-2 (human) inhibition counter-screen; shares compounds with Rpn11 block; recombinant MMP-2, FRET peptide cleavage fluorescence; inhibition, % at 20 µM; actives 4% (n = 1,900); AID 602330;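 further: human MMP-2 activated beforehand with APMA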
Thrombin FP: thrombin (bovine) inhibition counter-screen; shares compounds with Rpn11 block; bovine thrombin cleavage of Ub4-pepOG, fluorescence polarization; inhibition, % at 20 µM; actives 13% (n = 1,900); AID 602333;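 active means mean inhibition at least 40% at 20 µM, or signal 3 deviations below plate average, so some actives read negative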;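 further: plate controls were thrombin with DMSO for no effect and buffer wells lacking thrombin for full effect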
The depositor's hits bear a star; · = no result given; + = active, no number. Shown are actives, neighbours in structure and some others; about 3.3% of the full set was active somewhere. Unless noted, no stated cut-off is given here; in the data, active means inhibition above about 40%; inactive means the rest.

SMILES | PHOSPHO1 inh | TPT1 inhibitor | Rpn11 block | CendR NRP1 mod | HNF4A DNA FP | CTSL1 counter | Rpn11 inh conf | MMP-2 counter | Thrombin FP
O=C(CCCN1C(=O)/C(=C\c2cccs2)SC1=S)Nc1cccc(C(=O)O)c1 | -5 | 2 | 3 | -7 | -3 | 4 | · | · | ·
COc1cc([N+](=O)[O-])cc(/C=C2/SC(=S)N(Cc3ccccc3)C2=O)c1O | -2 | 0 | 61* | -156 | 42* | 0 | 64* | 55* | 36
COc1ccc2[nH]c(=O)c(CN(Cc3nnnn3Cc3ccco3)C3CCCCC3)cc2c1 | 43 | 10 | 13 | -96 | 7 | 10 | · | · | ·
O=S1(=O)N[C@H](Cc2ccccc2)COc2cccc(N3CCC[C@H]3CO)c21 | · | · | · | 1 | 0 | · | · | · | ·
CC(C)/C=C/CN1CCC(Oc2ccc(C(=O)N3CCCC3)cc2)CC1 | 14 | -4 | -12 | 0 | -6 | 2 | · | · | ·
Cc1nn(CC(=O)NCCCN2CCN(C)CC2)c(=O)c2cc(-c3ccccc3)nn12 | 17 | -3 | -6 | 6 | 3 | 2 | · | · | ·
O=C(/C=C/c1ccc(F)cc1)Nc1cc(S(=O)(=O)N2CCOCC2)ccc1N1CCOCC1 | · | · | 90* | -9 | 0 | · | 10 | 8 | 2
O=C(N/N=C/c1ccncc1)c1cccc(S(=O)(=O)Nc2ccc(Cl)cc2)c1 | 15 | -1 | 106* | -16 | -26 | -3 | 139* | 46* | 12
COc1cccc(CN2CCC2(C)C(=O)NCCc2ccccn2)c1OC (centres undefined) | · | · | -3 | -5 | -3 | · | · | · | ·
COCCNC(=O)C1(C)CCCN(C(=O)c2ccc(OC)cc2OC)C1 (centres undefined) | · | · | 0 | 1 | 2 | · | · | · | ·
Cc1ccc(NCc2ccccc2O)c(C)c1 | 9 | -5 | -5 | 7 | 3 | 0 | · | · | ·
Cc1cccc(-n2c(C)cc(/C=C3/C(=N)N4C(c5ccccc5)=CSC4=NC3=O)c2C)c1 | 6 | -1 | 57* | 10 | 25 | -1 | -6 | -37 | -26
OCC1CCN(Cc2nc(Cc3ccccc3Cl)no2)CC1 | -123 | -3 | 1 | -17 | 2 | -2 | · | · | ·
CC(C)CCOc1ccc(/C=N/N2C(=O)CSC2=S)cc1 | 46 | 3 | 39* | 4 | 0 | 1 | -11 | 32 | -9
CCCCc1ccc(-c2csc(/C(C#N)=C\c3ccc(C)o3)n2)cc1 | 18 | 4 | 62* | -53 | 45* | 3 | 12 | -5 | 6
Cc1cc(N(C)C)ccc1N=Nc1ccc(N)cc1 | · | 14 | 48* | -58 | 25 | 5 | 35 | 5 | 28
C#CCOCCOCCOCCNc1nc(N2CCN(C(=O)CCCCCCCCCCNC(=O)[C@H](CO)n3cc(CCCCCN)nn3)CC2)nc(N2CCN(C(=O)CCCCCCCCCCNC(=O)[C@H](CCCN=C(N)N)n3cc(C[C@@H](C)CC)nn3)CC2)n1 | · | 3 | · | · | · | -1 | · | · | ·
CS(=O)(=O)C1=NSC2=NC(=O)/C(=C\c3cccn3-c3ccc(Cl)cc3)C(=N)N21 | -9 | 6 | 47* | -60 | 8 | 1 | 77* | 39 | 120*
Cc1ccc(CNS(=O)(=O)c2ccc(C(F)(F)F)cc2)n1C | 12 | 0 | 15 | -11 | 2 | 1 | · | · | ·
O=C(N/N=C/c1ccncc1)c1ccc(NC(=O)c2cccc(Cl)c2)cc1 | -3 | 5 | 52* | -9 | 31 | 1 | 19 | -32 | -10
CC1CCC(CN2C(Nc3ccccc3)=NC[C@@H]2Cc2ccccc2)CC1 (some centres undefined) | · | · | -15 | 3 | -5 | · | · | · | ·
O=C1c2ccccc2C(=O)N1CC(O)Cn1nnc2ccccc21 (centres undefined) | -3 | -2 | 2 | 4 | -3 | 3 | · | · | ·
Nc1nc2ccccc2n1C(=O)c1ccccc1 | 16 | -5 | -8 | 9 | -2 | -1 | · | · | ·
C#CCOc1ccc(C2C(C#N)=C(N)Oc3cc(O)ccc32)cc1 (centres undefined) | 34 | 8 | 52* | -62 | 24 | 1 | 4 | -28 | -32
CC(=O)c1cccc(S(=O)(=O)N2CCN(c3nc4cc(C)cc(C)c4cc3C#N)CC2)c1 | 19 | 5 | 43* | -24 | 11 | 8 | 1 | -21 | -11
SMILES | PHOSPHO1 inh | TPT1 inhibitor | Rpn11 block | CendR NRP1 mod | HNF4A DNA FP | CTSL1 counter | Rpn11 inh conf | MMP-2 counter | Thrombin FP
N#Cc1c(SCC(=O)Nc2nc3ccc(Br)cc3s2)sc2c(O)cc(=O)[nH]c12 | 0 | 8 | 105* | -114 | -27 | 7 | 53* | 29 | -5
O=C(N/N=C/c1ccc(-c2ccc([N+](=O)[O-])cc2)o1)c1cccnc1 | 33 | 13 | 85* | -23 | 8 | 3 | 49* | -15 | -17
O=C(CSc1nc2nc(-c3cccs3)cc(C(F)(F)F)c2c(=O)[nH]1)Nc1ccc(F)c(F)c1 | 35 | 9 | 40* | -34 | -12 | 4 | 57* | -8 | 0
CCCn1nc([N+](=O)[O-])c(C(C#N)c2nc3ccccc3o2)c(Cl)c1=O (centres undefined) | 17 | 4 | -4 | -1 | -2 | 0 | · | · | ·
CCOc1c(Br)cc(C(N)=O)cc1OC | 18 | -5 | 0 | 6 | -2 | 0 | · | · | ·
COCCn1c(=NC(=O)c2cc(-c3cccs3)nc3ccccc23)sc2cc(S(N)(=O)=O)ccc21 | -10 | 15 | 58* | -8 | 7 | 3 | 20 | 32 | 10
N#C/C(=C/C1=C(N2CCOCC2)C(=C/c2ccc(Cl)cc2Cl)/CC1)C(=O)Nc1ccccc1F | · | · | 42* | -91 | 26 | · | 18 | -25 | 0
Cc1cccc(NC(=S)N/N=C/c2ccc([N+](=O)[O-])s2)c1 | 52 | 22 | 39* | -51 | 10 | 12 | 2 | 36 | -13
O=C(Nc1ccc(Cl)cc1)Nc1nnc(-c2ccncc2)s1 | -23 | 2 | 170* | -28 | -13 | 0 | 30 | 3 | -22
O=C(NNC1=Nc2cccc3cccc1c23)c1ccccc1Br | -7 | -1 | 53* | -46 | 3 | 5 | 1 | -21 | 4
CCOC(=O)Cc1csc(NC(=O)c2ccc(Cl)nc2)n1 | 48 | 12 | 36* | -39 | 9 | 1 | 21 | -33 | -1
CS(=O)(=O)N(CC(=O)Nc1ccc(Br)cc1F)C1CCCCC1 | 34 | -2 | 0 | -4 | 1 | -2 | · | · | ·
COc1ccc(S(=O)(=O)NCCc2cn3nc(C)c(C)nc3n2)cc1 | 38 | 0 | -5 | 6 | 4 | 4 | · | · | ·

Bioassay records deposited in PubChem BioAssay by several laboratories.
